Data from ChEMBL document CHEMBL3988442, “University of Dundee, Small-Polar-MMV Screening Library” (2021).
For some assays here: Potency and affinity values are given separately.

Legend:
Set-up in all cases: scale not given: direction of the effect not stated beside the values
[1] = target: Protein translocase subunit SecA (Escherichia coli (strain K12)) (UniProt P10408); test: Assay to Identify E. coli SecA ATPase Inhibitors; type: functional; details: 30 µM
[2] = target: T1, Ubiquitin-activating enzyme e1, putative (Leishmania donovani (strain BPK282A1)) (UniProt E9BSI1); test: Leishmania donovani Ubiquitin Activating Enzyme (LdE1); type: functional; details: 30 µM
T1 sequence (whole entry): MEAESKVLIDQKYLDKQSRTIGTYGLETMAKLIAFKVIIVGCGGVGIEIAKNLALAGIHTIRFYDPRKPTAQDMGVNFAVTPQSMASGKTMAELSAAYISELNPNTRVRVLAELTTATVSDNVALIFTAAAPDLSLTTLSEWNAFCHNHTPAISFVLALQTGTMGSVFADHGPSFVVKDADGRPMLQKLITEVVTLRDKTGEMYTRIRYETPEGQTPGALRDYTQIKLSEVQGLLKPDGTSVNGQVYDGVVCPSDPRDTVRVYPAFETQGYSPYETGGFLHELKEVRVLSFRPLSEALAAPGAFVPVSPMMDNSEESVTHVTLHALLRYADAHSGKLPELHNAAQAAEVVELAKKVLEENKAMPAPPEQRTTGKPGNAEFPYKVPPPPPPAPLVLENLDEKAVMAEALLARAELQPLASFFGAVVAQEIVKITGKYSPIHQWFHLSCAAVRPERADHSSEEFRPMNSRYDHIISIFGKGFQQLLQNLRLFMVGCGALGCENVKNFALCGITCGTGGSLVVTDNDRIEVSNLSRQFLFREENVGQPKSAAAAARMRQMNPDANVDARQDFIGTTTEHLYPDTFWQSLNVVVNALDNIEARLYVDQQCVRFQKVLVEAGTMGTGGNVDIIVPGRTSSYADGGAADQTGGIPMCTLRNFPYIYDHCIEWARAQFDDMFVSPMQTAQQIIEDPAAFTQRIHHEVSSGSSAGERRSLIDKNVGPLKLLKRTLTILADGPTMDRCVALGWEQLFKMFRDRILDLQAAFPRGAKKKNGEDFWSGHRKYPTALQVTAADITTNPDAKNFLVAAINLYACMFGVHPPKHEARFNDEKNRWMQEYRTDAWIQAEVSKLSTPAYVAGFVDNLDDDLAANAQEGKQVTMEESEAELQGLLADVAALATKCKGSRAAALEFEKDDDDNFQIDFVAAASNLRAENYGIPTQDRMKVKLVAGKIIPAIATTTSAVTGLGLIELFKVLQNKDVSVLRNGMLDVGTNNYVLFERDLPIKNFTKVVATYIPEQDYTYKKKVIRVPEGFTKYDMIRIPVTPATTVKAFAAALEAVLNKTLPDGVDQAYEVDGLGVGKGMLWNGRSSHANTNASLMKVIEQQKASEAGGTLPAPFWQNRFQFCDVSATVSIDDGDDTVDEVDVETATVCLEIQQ

[3] = target: AMP-activated protein kinase, AMPK (Homo sapiens) (UniProt P54646+O43741+P54619+Q9UGJ0+Q9Y478+Q13131+Q9UGI9); test: AMP-dependent Kinase enzyme assay. An in vitro enzyme assay that detects ADP turnover that is directly proportional to AMPK activity. This uses naive AMPK that is activated during the assay with MK-8722; type: functional; details: 30 µM
[4] = target: Sialic acid-binding Ig-like lectin 9 (Homo sapiens) (UniProt Q9Y336); test: Hs-Siglec9 ALPHAscreen SOP 20170721; details: 10 µM
Trypanosoma cruzi = test: Trypanosoma cruzi phosphomannomutase and mannose-1-phosphate guanylyltransferase assay; type: functional; details: 10 µM
[5] = target: T2, Arginase-2, mitochondrial (Homo sapiens) (UniProt P78540); test: in vitro enzyme assay to detect the production of urea directly proportional to the activity of Arginase II; type: functional; details: 33.3 µM; note: in the data most compounds retested in dose-response had high values
T2 sequence (whole entry): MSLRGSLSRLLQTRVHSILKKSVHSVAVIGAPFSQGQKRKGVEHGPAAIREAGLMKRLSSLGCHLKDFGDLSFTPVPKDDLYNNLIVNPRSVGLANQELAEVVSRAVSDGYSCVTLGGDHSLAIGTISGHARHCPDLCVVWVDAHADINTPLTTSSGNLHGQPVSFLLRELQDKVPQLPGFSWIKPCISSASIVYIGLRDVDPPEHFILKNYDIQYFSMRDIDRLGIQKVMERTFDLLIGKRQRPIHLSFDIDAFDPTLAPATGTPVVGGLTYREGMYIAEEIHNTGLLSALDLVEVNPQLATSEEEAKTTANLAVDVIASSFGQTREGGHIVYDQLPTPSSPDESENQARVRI

[6] = target: T3, Proteasome subunit beta (Trypanosoma cruzi) (UniProt O96673); test: Trypanosoma cruzi proteasome chymotrypsin-like activity (TcProtChymo) assay.; note: in the data most compounds retested in dose-response had high values; type: functional; details: 9.37 µM
T3 sequence (whole entry): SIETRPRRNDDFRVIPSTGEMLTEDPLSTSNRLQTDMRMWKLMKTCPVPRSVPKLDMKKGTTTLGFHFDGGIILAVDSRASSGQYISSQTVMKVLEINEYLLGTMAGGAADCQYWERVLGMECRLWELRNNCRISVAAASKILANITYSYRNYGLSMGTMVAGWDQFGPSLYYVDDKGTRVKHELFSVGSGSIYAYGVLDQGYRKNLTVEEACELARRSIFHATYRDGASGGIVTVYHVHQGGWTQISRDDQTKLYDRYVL

Homo sapiens = species on record: Homo sapiens; test: To identify inhibition of the IFN signalling (Jak-Stat) pathway via expression of an eGFP reporter gene under the control of an IFN-stimulated response element (ISRE) containing MxA promoter.; type: functional; details: 30 µM
[7] = target: T4, Tyrosyl-tRNA synthetase, putative (Trypanosoma cruzi (strain CL Brener)) (UniProt Q4DSP6); test: Trypanosoma cruzi tyrosyl tRNA synthetase (TcYRS) _High Tyrosine SOP; type: functional; details: 30 µM; note: in the data most compounds retested in dose-response had high values
T4 sequence (whole entry): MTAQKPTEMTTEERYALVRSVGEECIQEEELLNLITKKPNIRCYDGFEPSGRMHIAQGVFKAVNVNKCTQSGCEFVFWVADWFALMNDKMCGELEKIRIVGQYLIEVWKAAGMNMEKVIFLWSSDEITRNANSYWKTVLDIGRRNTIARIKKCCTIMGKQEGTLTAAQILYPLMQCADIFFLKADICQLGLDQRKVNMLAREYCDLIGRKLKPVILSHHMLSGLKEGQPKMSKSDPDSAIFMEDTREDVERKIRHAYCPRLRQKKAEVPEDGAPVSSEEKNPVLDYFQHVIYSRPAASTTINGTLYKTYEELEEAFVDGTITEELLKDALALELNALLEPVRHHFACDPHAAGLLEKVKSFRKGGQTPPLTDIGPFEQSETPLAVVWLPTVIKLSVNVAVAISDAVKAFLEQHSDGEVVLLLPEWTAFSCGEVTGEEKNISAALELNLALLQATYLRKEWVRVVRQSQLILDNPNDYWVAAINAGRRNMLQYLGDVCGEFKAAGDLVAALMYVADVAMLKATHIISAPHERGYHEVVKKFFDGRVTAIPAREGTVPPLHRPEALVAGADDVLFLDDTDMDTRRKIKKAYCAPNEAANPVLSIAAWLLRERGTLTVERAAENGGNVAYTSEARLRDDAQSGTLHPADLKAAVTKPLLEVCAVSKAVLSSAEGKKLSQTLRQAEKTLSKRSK

[8] = target: T4, Tyrosyl-tRNA synthetase, putative (Trypanosoma cruzi (strain CL Brener)); test: Trypanosoma cruzi tyrosyl tRNA synthetase (TcYRS) SOP; type: functional; details: 30 µM
[9] = target: Chromo domain-containing protein 1 (Saccharomyces cerevisiae (strain ATCC 204508 / S288c) (Baker's yeast)) (UniProt P32657); test: ScCHD-1 Enzyme Inhibition Assay; type: functional; details: 30 µM; note: in the data most compounds retested in dose-response had high values
Chromo domain-containing protein 1 (Saccharomyces cerevisiae (strain ATCC 204508 / S288c) (Baker's yeast)), sequence (P32657 whole entry, the tested form may be a part): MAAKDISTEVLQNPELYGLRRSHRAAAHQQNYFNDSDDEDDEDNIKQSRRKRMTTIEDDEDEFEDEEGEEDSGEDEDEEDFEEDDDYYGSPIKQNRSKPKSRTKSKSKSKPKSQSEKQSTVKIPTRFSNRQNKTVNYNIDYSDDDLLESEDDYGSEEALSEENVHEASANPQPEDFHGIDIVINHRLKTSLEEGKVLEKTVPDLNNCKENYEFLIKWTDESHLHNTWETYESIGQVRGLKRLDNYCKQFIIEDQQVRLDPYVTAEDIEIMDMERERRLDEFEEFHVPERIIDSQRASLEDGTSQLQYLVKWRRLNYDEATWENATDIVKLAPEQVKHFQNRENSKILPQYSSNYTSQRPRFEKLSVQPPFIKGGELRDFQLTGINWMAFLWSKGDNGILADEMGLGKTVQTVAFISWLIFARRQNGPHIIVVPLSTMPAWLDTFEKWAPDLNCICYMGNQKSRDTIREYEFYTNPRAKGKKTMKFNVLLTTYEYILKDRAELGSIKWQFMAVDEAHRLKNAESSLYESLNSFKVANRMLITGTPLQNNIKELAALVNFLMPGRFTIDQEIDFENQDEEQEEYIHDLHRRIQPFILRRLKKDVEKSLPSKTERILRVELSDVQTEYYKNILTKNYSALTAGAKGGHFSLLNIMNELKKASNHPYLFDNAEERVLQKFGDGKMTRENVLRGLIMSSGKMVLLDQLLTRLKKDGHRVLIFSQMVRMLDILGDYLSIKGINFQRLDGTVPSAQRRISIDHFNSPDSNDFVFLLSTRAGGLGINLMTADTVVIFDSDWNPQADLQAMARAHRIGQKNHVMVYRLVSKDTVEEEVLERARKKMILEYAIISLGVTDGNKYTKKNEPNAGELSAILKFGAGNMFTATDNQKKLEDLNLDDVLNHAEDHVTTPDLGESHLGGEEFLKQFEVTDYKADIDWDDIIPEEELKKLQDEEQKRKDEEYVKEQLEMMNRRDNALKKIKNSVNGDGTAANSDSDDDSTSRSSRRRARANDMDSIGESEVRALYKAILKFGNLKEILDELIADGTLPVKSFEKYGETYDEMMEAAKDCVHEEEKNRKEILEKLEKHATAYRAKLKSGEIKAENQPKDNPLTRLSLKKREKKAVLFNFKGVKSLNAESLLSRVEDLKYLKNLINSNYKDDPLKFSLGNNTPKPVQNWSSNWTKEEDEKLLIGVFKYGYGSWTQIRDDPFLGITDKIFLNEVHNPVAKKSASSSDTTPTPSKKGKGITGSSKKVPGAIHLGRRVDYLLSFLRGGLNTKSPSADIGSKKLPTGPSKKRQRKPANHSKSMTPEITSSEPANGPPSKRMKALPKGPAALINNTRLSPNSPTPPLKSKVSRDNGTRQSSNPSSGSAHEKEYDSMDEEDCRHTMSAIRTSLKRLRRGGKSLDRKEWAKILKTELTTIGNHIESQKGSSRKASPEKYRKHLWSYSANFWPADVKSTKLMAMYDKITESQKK

Protein translocase subunit SecA (Escherichia coli (strain K12)), sequence (P10408 whole entry): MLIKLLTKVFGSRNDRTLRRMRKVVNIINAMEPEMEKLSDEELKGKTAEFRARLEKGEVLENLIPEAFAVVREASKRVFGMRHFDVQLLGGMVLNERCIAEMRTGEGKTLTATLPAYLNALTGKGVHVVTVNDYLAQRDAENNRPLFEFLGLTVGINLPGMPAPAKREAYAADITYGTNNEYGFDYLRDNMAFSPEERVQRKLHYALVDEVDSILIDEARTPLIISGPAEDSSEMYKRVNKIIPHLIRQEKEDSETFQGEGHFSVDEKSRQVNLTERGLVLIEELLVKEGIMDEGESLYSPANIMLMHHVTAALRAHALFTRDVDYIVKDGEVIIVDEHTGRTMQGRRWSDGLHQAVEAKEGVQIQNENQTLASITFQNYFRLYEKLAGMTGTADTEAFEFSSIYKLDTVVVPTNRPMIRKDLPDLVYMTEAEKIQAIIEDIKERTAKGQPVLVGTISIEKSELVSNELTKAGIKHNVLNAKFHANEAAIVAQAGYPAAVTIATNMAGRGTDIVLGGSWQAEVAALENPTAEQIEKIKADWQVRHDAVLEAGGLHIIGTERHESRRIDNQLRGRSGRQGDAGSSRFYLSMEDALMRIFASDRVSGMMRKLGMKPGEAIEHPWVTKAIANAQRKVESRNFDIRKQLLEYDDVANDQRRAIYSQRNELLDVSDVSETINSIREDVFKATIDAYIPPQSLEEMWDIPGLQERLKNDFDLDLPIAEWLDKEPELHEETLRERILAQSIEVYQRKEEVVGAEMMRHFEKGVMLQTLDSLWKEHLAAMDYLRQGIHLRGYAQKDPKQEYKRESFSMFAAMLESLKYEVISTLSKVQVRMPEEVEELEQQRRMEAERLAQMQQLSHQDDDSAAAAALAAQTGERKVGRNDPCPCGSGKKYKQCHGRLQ
Sialic acid-binding Ig-like lectin 9 (Homo sapiens), sequence (Q9Y336 whole entry): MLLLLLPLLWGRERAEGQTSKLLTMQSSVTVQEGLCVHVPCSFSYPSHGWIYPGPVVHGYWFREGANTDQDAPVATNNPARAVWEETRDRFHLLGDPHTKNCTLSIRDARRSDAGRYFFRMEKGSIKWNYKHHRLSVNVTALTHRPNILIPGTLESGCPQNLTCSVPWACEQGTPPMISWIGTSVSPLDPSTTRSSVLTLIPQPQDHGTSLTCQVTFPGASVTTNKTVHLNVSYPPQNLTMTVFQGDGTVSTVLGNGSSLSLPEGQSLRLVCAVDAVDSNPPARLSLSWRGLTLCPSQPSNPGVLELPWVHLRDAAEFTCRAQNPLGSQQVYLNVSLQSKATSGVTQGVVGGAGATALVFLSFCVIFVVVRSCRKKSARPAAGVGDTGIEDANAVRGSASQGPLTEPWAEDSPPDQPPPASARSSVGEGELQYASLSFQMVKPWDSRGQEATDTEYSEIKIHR

| SMILES | Percent Effect [1] [%] | Percent Effect [2] [%] | Percent Effect [3] [%] | Percent Effect [4] [%] | Percent Effect (Trypanosoma cruzi) [%] | Percent Effect [5] [%] | Percent Effect [6] [%] | Percent Effect (Homo sapiens) [%] | Percent Effect [7] [%] | Percent Effect [8] [%] | Percent Effect [9] [%] |
| --- | --- | --- | --- | --- | --- | --- | --- | --- | --- | --- | --- |
| COC(CNC(=O)N1CCC(n2cncn2)CC1)c1ccccc1 (stereo unspecified) | -0.684 | -3.8 | 13.4 | 3.12 | -1.13 | 1.94 | 0.686 | 0.165 | 2.08 | 2.53 | -14.3 |
| CN(Cc1ccsc1)C(=O)Nc1cccnc1N1CCCC1 | -9.81 | 7.89 | -31.4 | -9.07 | -7.38 | 0.719 | 2.62 | 6.49 | -1.48 | 3.7 | -2.06 |
| COCCN1CCC(CN(CC2CCCO2)C(=O)COC)CC1 (stereo unspecified) | -4.47 | 15.3 | -11 | 28.6 | 7.09 | 4.86 | 5.79 | -0.94 | 3.16 | 15.4 | -9.34 |
| CNC(=O)C(NC(=O)c1nccn2ccnc12)c1ccc(F)c(F)c1 (stereo unspecified) | -5.39 | 13.5 | -2.95 | 5.66 | 5.27 | 16.2 | 19 | -10.6 | 5.94 | 15.8 | 23.6 |
| Cc1cccc(C(=O)NC2CCN(c3cnn(C)c3)C2=O)n1 (stereo unspecified) | -4.94 | 16.2 | -3.39 | 24.3 | 7.33 | 23.6 | 9.36 | -7.64 | 3.23 | 13.6 | -10.2 |
| O=C(NCc1cnc2n1CCN(CC1CC1)CC2)C1CCC1 | -2.75 | 13.5 | -7.3 | 21.4 | 4.79 | 18.1 | 7.47 | -8.45 | 6.45 | 16.1 | -4.7 |
| COCC1CN(Cc2ccc(C)o2)Cc2cn(C)nc21 (stereo unspecified) | -1.58 | 10.7 | -0.404 | 16.5 | -0.965 | -18.5 | 5.13 | -4.89 | 10.4 | 20 | -7.5 |
| O=C1NCCN1C1CCN(Cc2nc(-c3ccoc3)no2)CC1 | -1.17 | 5.2 | 2.43 | 5.09 | 3.56 | -2.85 | 4.56 | -2.53 | 0.971 | 12.2 | -2.45 |
| CCOc1ccccc1OC1CCN(C(=O)c2cc[nH]n2)CC1 | -5.63 | 13.2 | 8.96 | -2.66 | -4.13 | 4.21 | 12.4 | 26.7 | 2.45 | 7.32 | -7.55 |
| CCNc1cc2c(nn1)CCN(C(=O)c1ccc(NC3CC3)nc1)C2 | -3.24 | 0 | -3.65 | 11.3 | 3.38 | 1.15 | 2.67 | 6.81 | 5.39 | 9.76 | 1.67 |
| O=C(c1cccs1)N1CCC(n2nc(-c3ccco3)ccc2=O)CC1 | -6.35 | 12.2 | 7.9 | 14 | -1.19 | -5.8 | 12.9 | 0.605 | 9.68 | 16.9 | -26.4 |
| COc1cc(C(=O)N(C2CC2)C2CC(=O)NC2=O)ccc1C (stereo unspecified) | 0.67 | 12.7 | 4.42 | 4.45 | -7.84 | 8.37 | 1.72 | 24.4 | 4.43 | 11.4 | -4.59 |
| CC(C)(C)C(=O)N1CCC2(COCc3cnc(N4CCOCC4)nc32)C1 (stereo unspecified) | -4.89 | 4 | 3.79 | 6.02 | -2.36 | -7.57 | 9.06 | -1.15 | 2.12 | 2.56 | -1.68 |
| COC(=O)c1sccc1S(=O)(=O)N1CCC(Oc2ncccc2Cl)CC1 | -6.92 | -8.22 | 18.7 | 1.08 | 4.9 | -0.455 | 3.02 | 35.1 | -19.4 | -20 | -1.89 |
| Cc1csc(N2CCN(CC(=O)Nc3nncs3)CC2C)n1 (stereo unspecified) | -3.67 | 0 | -9.26 | 8.6 | -0.836 | -3.88 | 5.92 | 9.1 | 3.96 | -1.22 | 10.3 |
| O=C1COC2(CCN(Cc3ccoc3)CC2)CN1c1ccsc1 | 0.00228 | 18.7 | 6.94 | -2.69 | -0.591 | 1.63 | 14.4 | -27.3 | 7.45 | 11.5 | -2.01 |
